Bioassay records as filed in PubChem.
SW480 rerep: inducers of DNA re-replication in SW480 colon cancer cells; SW480 DNA re-replication, Hoechst DNA content imaging, 48 h; Potency, µM (series often up to 46.1 µM), actives largely listed as activators; 340,000 tested, 1.8% active; further: nearly all actives have a fitted effect of over 55% in size
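Hoechst fluorescence of nuclei (405 nm excitation, 500-530 nm emission) measured by plate-scanning imager after 48 hr compound exposure at 37 C; re-replication scored as increased number of nuclei with elevated intensity.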
ELG1 DNA repair: ELG1-dependent DNA repair inhibition; 330,000 tested, 2.3% active; Potency, µM (doses to about 46.1 µM), hits mostly inhibitors; HEK293T ELG1-luciferase reporter, luminescence, 16 h; DNA damage induced by 5-fluorouridine; further: nearly all actives have a fitted effect of over 55% in size
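HEK293T cells expressing luciferase-tagged ELG1 (2,000/well) received 5-Fluorouridine plus compound or DMSO for 16 hr at 37 °C. Luciferase was read by ONE-Glo luminescence after 30 min at room temperature.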
VP16 counter: Gal4-VP16 reporter inhibition counter-screen | Drosophila S2 Gal4-VP16 UAS-luciferase, luminescence, 20 h | Potency, µM (doses to about 53.6 µM), hits mostly inhibitors | 310,000 tested, 3.5% active | AID 2546;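 further: Gal4-VP16 expression switched on by copper sulfate through the metallothionein promoter; nearly all actives have a fitted effect of over 50% in size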
MCF10A rereplic: induces DNA re-replication in MCF 10a normal breast cells; MCF 10A DNA re-replication, Hoechst nuclear intensity, 48 h; Potency, µM (titrated, usually from 46.1 µM), usual class: activators; 350,000 tested, 2.9% active; further: nearly all actives have a fitted effect of over 50% in size
RORg inh: ROR gamma (mouse) transcription inhibition | Potency, µM (titrated, usually from 53.6 µM), hits mostly inhibitors | Drosophila S2 Gal4-RORgamma UAS-luciferase reporter, 20 h | P51450 | 310,000 tested, 5.4% active; further: nearly all actives have a fitted effect of over 60% in size
Target sequence (P51450 whole entry, looked up, the tested form may be a part): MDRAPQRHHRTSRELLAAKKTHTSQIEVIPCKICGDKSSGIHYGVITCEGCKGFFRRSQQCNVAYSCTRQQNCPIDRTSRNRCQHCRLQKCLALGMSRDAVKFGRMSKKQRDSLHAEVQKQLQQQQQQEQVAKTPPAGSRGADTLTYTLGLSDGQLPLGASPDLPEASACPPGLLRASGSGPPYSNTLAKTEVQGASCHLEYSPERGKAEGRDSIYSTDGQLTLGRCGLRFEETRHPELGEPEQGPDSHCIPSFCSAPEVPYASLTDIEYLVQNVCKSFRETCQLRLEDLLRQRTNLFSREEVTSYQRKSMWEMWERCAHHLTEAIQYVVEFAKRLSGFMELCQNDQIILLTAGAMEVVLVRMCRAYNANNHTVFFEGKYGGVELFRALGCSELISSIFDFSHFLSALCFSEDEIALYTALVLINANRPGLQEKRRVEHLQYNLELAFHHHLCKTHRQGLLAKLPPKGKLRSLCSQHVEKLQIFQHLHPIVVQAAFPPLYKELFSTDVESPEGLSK
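Drosophila Schneider cells stably carrying a metallothionein-driven Gal4 DBD–ROR gamma fusion and a UAS-Photinus luciferase reporter were exposed to compound for 1 hr, then induced with copper sulfate (700 uM final) for 20 hr at ambient temperature before luminescence reading.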
Of the large screens only hits and unclear results are named; the others gave an inactive call. A selection: hits, their analogues and other compounds. The true share with any hit is near 10%. The call rests on the fitted dose curve; in most records, active means well fitted curve in the direction sought with a large enough effect; inconclusive means small, poorly fitted or top-dose-only effect, or another doubt; inactive means no such curve, though single readings can be large; an effect the other way counts as inactive or inconclusive.

CC(NC(=O)CCC(=O)NCc1ccc(F)cc1)c1ccccc1 (stereo unspecified)	none
CC1CCCCN1C(=O)CCC(=O)Nc1nnc(C(F)(F)F)s1 (stereo unspecified)	SW480 rerep inconclusive, MCF10A rereplic 23µM
COC(=O)C/C=C/C(C)C(OC)c1ccccc1Br (stereo unspecified)	none (no result: SW480 rerep, ELG1 DNA repair, MCF10A rereplic)
CN(Cc1ccccc1)C(=O)c1[nH]cnc1C(=O)N[C@@H](CCCCNC(=O)OC(C)(C)C)C(=O)OC(C)(C)C	ELG1 DNA repair inconclusive, VP16 counter inconclusive, RORg inh 7.1µM
CC1=CN2C(=N)/C(=C/c3ccc(Sc4ccc(C)cc4)o3)C(=O)N=C2S1	SW480 rerep inconclusive, VP16 counter 4µM, MCF10A rereplic inconclusive, RORg inh 2.2µM
CCN(CC)CCCN=Cc1c(-c2ccccc2)[nH]n(-c2nc3ccccc3s2)c1=O	ELG1 DNA repair inconclusive, RORg inh inconclusive
O=C(Nc1nc(-c2ccccc2)cs1)c1ccccc1NS(=O)(=O)c1ccc(F)cc1	ELG1 DNA repair inconclusive, VP16 counter 5.6µM, MCF10A rereplic 16µM, RORg inh inconclusive
O=c1cc(C(Cl)(Cl)Cl)oc2c1ccc1ccccc12	SW480 rerep 13µM, VP16 counter 5.6µM, MCF10A rereplic 8.2µM, RORg inh 1.4µM
COc1ccc(C=O)cc1COc1ccc2c(c1)OCO2	SW480 rerep 3.66µM, MCF10A rereplic inconclusive (no result: VP16 counter, RORg inh)
COc1ccccc1OCCC(=O)OCC(=O)NC(C)c1ccccc1 (stereo unspecified)	none
CCOC(=O)C1=C(COC(=O)c2cc(S(=O)(=O)N3CCOCC3)ccc2F)NC(=O)NC1C (stereo unspecified)	none (no result: ELG1 DNA repair, VP16 counter, RORg inh)
Cc1ccn2c(-c3n[nH]c(=S)n3Cc3ccccc3)c(C)nc2c1	MCF10A rereplic inconclusive
O=[N+]([O-])c1cnn(-c2nc(-c3ccccc3)cc(C(F)(F)F)n2)c1	none
Cc1ccc2nc(/C(C#N)=C/c3cn[nH]c3-c3ccc(F)cc3)[nH]c2c1	SW480 rerep inconclusive, ELG1 DNA repair inconclusive, MCF10A rereplic 13µM, RORg inh inconclusive
CC(=O)c1ccc(NC(=O)CSc2ccc3nnc(-c4cccnc4)n3n2)cc1	none
O=C(O)c1ccccc1OC(C(=O)Nc1cc(Cl)cc(Cl)c1)c1ccccc1 (stereo unspecified)	SW480 rerep inconclusive, ELG1 DNA repair inconclusive, MCF10A rereplic 21µM
O=C(Nc1cc(Cl)cc(Cl)c1)c1ccc(Cn2c(=O)[nH]c3ccsc3c2=O)cc1	ELG1 DNA repair inconclusive, VP16 counter inconclusive, MCF10A rereplic 23µM, RORg inh inconclusive
O=C(/C=C/c1cccs1)NC(=S)Nc1ccccc1	ELG1 DNA repair inconclusive, VP16 counter 8.9µM, RORg inh 3.2µM
Cc1ccc(NC(=O)CSc2nnc(-c3ccccc3Br)o2)cc1C	none
O=S(=O)(c1ccc(NC(=S)N/N=C/c2cccc(Oc3ccccc3)c2)cc1)N1CCOCC1	SW480 rerep inconclusive, RORg inh 0.89µM
COc1cccc(N2CCN(c3ncnc4c3[nH]c3ccc(F)cc34)CC2C)c1 (stereo unspecified)	SW480 rerep inconclusive, ELG1 DNA repair inconclusive, VP16 counter 7.1µM, MCF10A rereplic inconclusive, RORg inh inconclusive
CC(C)[C@H](NC(=O)c1ccccc1Cl)C(=O)OCC(=O)N1CCCCC1	ELG1 DNA repair inconclusive (no result: VP16 counter, RORg inh)
O=C(C1CCN(S(=O)(=O)c2c(Cl)cccc2Cl)CC1)N1CCCCCCC1	SW480 rerep 4.1µM, ELG1 DNA repair inconclusive (no result: VP16 counter, RORg inh)
O=c1c(-c2ccc(F)cc2)nc2cnc(N3CCOCC3)nc2n1Cc1ccc(F)cc1	none (no result: SW480 rerep, ELG1 DNA repair, MCF10A rereplic)
COc1ccc(C(=O)Nc2ccc(NC(=O)c3ccccn3)cn2)cc1	ELG1 DNA repair inconclusive
O=C(Nc1ccc(N2CCOCC2)cc1)c1ccc(Cl)c(S(=O)(=O)N2CCCCC2)c1	ELG1 DNA repair inconclusive (no result: VP16 counter, RORg inh)
COc1ccc(/C=N/Nc2nncc3ccccc23)cc1	ELG1 DNA repair inconclusive
Cc1ccc(C)c2[nH]c(=O)c(C(c3nnnn3C(C)(C)C)N3CC=C(c4ccc(F)cc4)CC3)cc12 (stereo unspecified)	SW480 rerep 0.164µM, ELG1 DNA repair 7.31µM, MCF10A rereplic inconclusive
CCCN1C2CCCC1CC(NC(=S)Nc1cc(C)cc(C)c1)C2 (stereo unspecified)	none
CC(Sc1nnnn1C)C(=O)Nc1cc(S(=O)(=O)N2CCCCC2)ccc1Cl (stereo unspecified)	none (no result: VP16 counter, RORg inh)
COc1ccc([C@@H]2C[C@@H](c3ccccc3)Oc3cc(OC)c(OC)c(OC)c32)cc1	MCF10A rereplic 1.16µM
COc1cc(NC(=O)CSc2ncnc3c2cnn3Cc2ccccc2)cc(OC)c1	ELG1 DNA repair inconclusive
COCCn1c(=N)c(S(=O)(=O)c2ccc(F)cc2)cc2c(=O)n3ccccc3nc21	SW480 rerep 21µM, MCF10A rereplic 18µM
